Screening results (PubChem)
HTT aggregate = inhibitors of mutant huntingtin aggregate formation in PC12 cells; PC12 HttQ103-GFP aggregates, Acumen cytometry, 40 h; Potency, µM (doses to about 46.1 µM), hits mostly inhibitors; hit rate 1.1% among 220,000; AID 1688; further: nearly all actives have a fitted effect of over 60% in size
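Huntingtin Q103 exon 1–GFP aggregates in induced PC12 cells (100 nM tebufenozide) were quantified by cytometry from lysates, with compounds dosed in titration.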
Luc counter = Kinase-Glo luciferase inhibition (counter-screen); Kinase-Glo luciferase, ATP luminescence, 8 min; Potency, µM (titrated, usually from 38.3 µM), usual class: inhibitors; hit rate 0.28% among 200,000; AID 1379; further: nearly all actives have a fitted effect of over 60% in size
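Kinase-Glo luciferase light output from ATP and luciferin was measured with 10 uM ATP, within the enzyme's linear range. Buffer: 50 mM imidazole pH 7.2, 50 mM KCl, 7 mM MgCl2, 0.01% Tween 20, 0.05% BSA; luminescence read after 8 min at ambient temperature.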
LMNA splice mod = changes lamin A minigene splicing in HeLa cells; HeLa LMNA splicing GFP/RFP minigene ratio, 48 h; Potency, µM (series often up to 46.1 µM), most hits filed as inhibitors; hit rate 0.01% among 200,000; AID 1487; active means well fitted inhibition curve with a large enough effect in the signal ratio, with a control signal flat, not every such curve was filed as active; inconclusive means small, poorly fitted or top-dose-only effect, or effect the other way, or a change in a side signal; the % refers to the signal ratio
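Read-out is the ratio of GFP to DsRed2 object intensity, acquired by 488 nm laser-scanning cytometry on HeLa lamin A-EGFP minigene reporter cells. Compound incubation 48 hrs at 37 °C in Opti-MEM with 2% FBS; DMSO 0.5% final.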
HPGD block = inhibitors of human 15-hydroxyprostaglandin dehydrogenase (HPGD); purified HPGD, NADH fluorescence kinetic, PGE2 substrate; Potency, µM, usual class: inhibitors; hit rate 4.3% among 150,000; AID 894; active means well fitted inhibition curve with a large enough effect, not every such curve was filed as active; inconclusive means small, poorly fitted or top-dose-only effect, or another doubt; inactive means no such curve, though single readings can be large or run the other way
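NADH formation kinetics: reaction with 30 uM PGE2 and 1 mM NAD+ (final), 20 nM enzyme, Tris-HCl pH 8 with Tween 20, after 15 min compound preincubation at room temperature. Fluorescence change, last versus first of five reads.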
ALDH1A1 block = ALDH1A1 (human) enzyme inhibition; P00352; Purified ALDH1A1, NADH fluorescence, propionaldehyde substrate; Potency, µM (doses to about 75.3 µM), usual class: inhibitors; hit rate 7.3% among 220,000; AID 1030; active means well fitted inhibition curve with a large enough effect, not every such curve was filed as active; inconclusive means small, poorly fitted or top-dose-only effect, or another doubt; inactive means no such curve, though single readings can be large or run the other way
Target sequence (P00352 whole entry, looked up): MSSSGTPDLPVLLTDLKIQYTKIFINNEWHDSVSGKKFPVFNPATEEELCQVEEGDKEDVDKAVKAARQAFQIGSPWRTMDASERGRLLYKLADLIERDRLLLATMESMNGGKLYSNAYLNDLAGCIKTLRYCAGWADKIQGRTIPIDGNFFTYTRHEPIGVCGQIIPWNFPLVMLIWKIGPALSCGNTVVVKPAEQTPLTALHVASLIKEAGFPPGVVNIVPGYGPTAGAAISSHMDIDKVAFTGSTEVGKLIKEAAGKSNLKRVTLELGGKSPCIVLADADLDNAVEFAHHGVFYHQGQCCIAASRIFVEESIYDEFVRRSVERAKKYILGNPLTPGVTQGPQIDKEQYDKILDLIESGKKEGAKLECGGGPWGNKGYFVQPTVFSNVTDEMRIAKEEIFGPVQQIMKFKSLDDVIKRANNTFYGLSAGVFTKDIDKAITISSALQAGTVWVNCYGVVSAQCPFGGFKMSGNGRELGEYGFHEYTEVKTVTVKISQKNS
HTT cytoprotect = protects HTT-Q103 PC12 cells, measured by ATP. PC12 HTT-Q103 induced, cytoprotection, ATP luminescence, 40 h. hit rate 0.14% among 230,000. AID 1471. Potency, µM (titrated, usually from 56.4 µM), most hits filed as activators; further: nearly all actives have a fitted effect of over 45% in size
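Compounds were screened for protection of PC12 cells against cell death after tebufenozide induction (100 nM final) of mutant Huntingtin exon 1 (Q103) fused to GFP.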
Large screens that a line does not name were inactive. This is a sample that favours compounds with a hit; in the whole collection about 9% have one here. Unless noted, the call rests on the fitted dose curve; in most records, active means well fitted curve in the direction sought with a large enough effect; inconclusive means small, poorly fitted or top-dose-only effect, or another doubt; inactive means no such curve, though single readings can be large; an effect the other way counts as inactive or inconclusive.

Cc1cccc(-n2ncc3c(NC(C)C)ncnc32)c1	HTT aggregate 11µM, LMNA splice mod inconclusive
Cc1ccc(C(=O)Oc2csc(=S)n2C(=O)c2ccc(C)cc2)cc1	HPGD block 5µM, ALDH1A1 block 3.5µM
N#Cc1c(Cl)c(Cl)c2nnc(-c3ccc(Br)cc3)n2c1Cl	HPGD block 12.6µM, ALDH1A1 block inconclusive
COc1cc2c3nnc(-c4ccc(F)cc4)c-3cn(Cc3ccc(C)cc3)c2cc1OC	ALDH1A1 block 4.5µM
O=C(Cn1ncc(Cl)c(Cl)c1=O)N1CCOCC1	HTT aggregate inconclusive, LMNA splice mod inconclusive (no result: HPGD block)
COCCCn1c(Cc2ccccc2)nnc1SCC(=O)N1CCCCC1	ALDH1A1 block inconclusive (no result: Luc counter, HPGD block)
Cc1cccc[n+]1CC(=O)Nc1ccc([N+](=O)[O-])cc1Cl	none
Cc1ccc(-c2nnn(CC(=O)N(CC(=O)NCc3ccccc3)c3cccc(C)c3C)n2)o1	HPGD block 25µM, ALDH1A1 block 10µM
Cc1ccccc1NC(=S)NCc1ccc2[nH]c3c(c2c1)CCCC3	LMNA splice mod inconclusive, HPGD block 20µM, ALDH1A1 block inconclusive (no result: HTT cytoprotect)
CCOc1ccc(C(=O)N/N=C/c2cc(Cl)ccc2[N+](=O)[O-])cc1	HPGD block 22µM
O=C(c1ccc(S(=O)(=O)N2CCCCC2)cc1)N1CCN=C1SCc1cccnc1	ALDH1A1 block inconclusive
NNC(=O)c1ccc(COc2ccc([N+](=O)[O-])cc2)o1	none (no result: Luc counter, LMNA splice mod, HPGD block, ALDH1A1 block)
Cc1cccc(N(CC(=O)N/N=C/c2ccc(OCC(=O)NCc3ccco3)cc2)S(C)(=O)=O)c1C	HPGD block 25µM
Cc1nc2sc3c(c2c(=O)o1)CC(C)(C)OC3	ALDH1A1 block inconclusive
O=C(CN1CCOCC1)N1CCc2ccccc2C(c2ccccc2)C1 (configuration not stated)	LMNA splice mod inconclusive, ALDH1A1 block 14.1µM
COC(=O)c1ccc(C(=O)OC)c(NC(=O)CN2CCN(c3ccccc3OC)CC2)c1	ALDH1A1 block inconclusive
CC(/C=C/C=C/c1ccccc1)=N\NC(=O)c1cccnc1	ALDH1A1 block inconclusive (no result: LMNA splice mod, HPGD block)
Cc1c(C(=O)N2CCN(c3ccc(F)cc3)CC2)sc2nc(-c3ccccc3)cn12	none
O=C(c1ccc(Oc2ccc([N+](=O)[O-])cc2Cl)cc1)N1CCCC1	ALDH1A1 block 22.4µM (no result: LMNA splice mod, HPGD block)
COC(=O)c1ccc(CN2C(=O)c3ccccc3S2(=O)=O)cc1	none
Oc1ccc(/C=N/NC2=NCCCCC2)cc1	HPGD block inconclusive, ALDH1A1 block 18µM
CCc1cccc(C)c1NC(=O)c1ccccc1	none (no result: LMNA splice mod, HPGD block)
O=C(Nc1ccccn1)C(NS(=O)(=O)c1cccc2nsnc12)c1ccccc1 (configuration not stated)	HTT aggregate inconclusive, HPGD block 32µM, ALDH1A1 block inconclusive
CCn1c(C(C)NC(=O)c2ccc(Cl)cc2)n[nH]c1=S (configuration not stated)	none (no result: HPGD block)
Cc1cccc(OCC(=O)NN2C(=O)C3C4C=CC(O4)C3C2=O)c1 (configuration not stated)	ALDH1A1 block 3.16µM (no result: HPGD block)
CCOc1ccc(NC(=O)COC(=O)c2c(OC)cccc2OC)cc1	ALDH1A1 block 28µM (no result: HTT cytoprotect)
COc1ccc(S(=O)(=O)N(CCc2ccccc2)CC(=O)N/N=C/c2ccc3c(c2)OCO3)cc1	LMNA splice mod inconclusive, HPGD block 22.4µM, ALDH1A1 block inconclusive
Nc1nnc(SC2CC(=O)N(c3ccccc3)C2=O)s1 (configuration not stated)	HTT aggregate inconclusive, HPGD block 32µM, ALDH1A1 block 3.5µM
CCOC(=O)C1=C(O)c2ccccc2C(=O)/C1=C\c1ccc(C)cc1	LMNA splice mod inconclusive, HPGD block 14µM, ALDH1A1 block 7.9µM
CCOC(=O)N1CCN(C(=O)CCn2c(=O)[nH]c3ccsc3c2=O)CC1	none (no result: HPGD block)
O=c1c2ccc(Cl)cc2nc(-c2ccc([N+](=O)[O-])cc2)n1O	HTT aggregate 6.3µM (no result: LMNA splice mod, HPGD block)
COc1ccc(NC(=O)CSc2ccc3c4c(cccc24)C(=O)c2ccccc2-3)cc1	HTT aggregate inconclusive
Cc1ccc(SCCC(=O)OC(C(=O)NC(N)=O)C(C)C)cc1 (configuration not stated)	none (no result: Luc counter, LMNA splice mod, HPGD block)
COc1ccc(O)c(C(=O)c2cnc3c(c2)c(=O)[nH]c(=O)n3C)c1	HPGD block 28µM
O=C(CCCN1C(=O)S/C(=C\c2ccccc2)C1=O)NNC(=O)c1ccccc1O	none (no result: LMNA splice mod, HPGD block, HTT cytoprotect)
COc1cc(/C=C(\C#N)C(=O)NC2CCCCC2C)ccc1OS(=O)(=O)c1ccc(C)cc1 (configuration not stated)	HTT aggregate inconclusive, LMNA splice mod inconclusive, HPGD block inconclusive, ALDH1A1 block 8.9µM
CCOc1ccc(OCC)c(Nc2cc(C)nc3ncnn23)c1	HPGD block 4.5µM
CCc1ccc(OCCNC(=O)c2ccccc2SCc2ccccc2)cc1	LMNA splice mod inconclusive (no result: Luc counter, HPGD block)
Cc1cc(/C=N/NC(N)=S)c(C)n1-c1cccc(Cl)c1	ALDH1A1 block 25µM (no result: HPGD block, HTT cytoprotect)
CCOC(=O)c1c(-c2ccc(C)cc2)csc1NC(=O)CCN1CCOCC1	ALDH1A1 block inconclusive
